# Assay results from paper PMC6792352, “Limited Chemical Structural Diversity Found to Modulate Thyroid Hormone Receptor in the Tox21 Chemical Library” (Environmental Health Perspectives, 2019).
# Structures can show the parent of a compound that is named as a salt.
# System: thyroid hormone receptor (endogenous TRα and TRβ)
# Set-up: species or system GH3-TRE-Luc (rat pituitary); GH3-TRE-Luc luciferase reporter, antagonist mode against 1 nM T3, loss of signal, qHTS
# Conditions: read-out: Average AC50 (uM) GH3-TRE-Antag, antagonist mode, 1 nM T3, no GH3 cytotoxicity hit
row,Compound,AC50 [µM]
1,CC[C@H](C)COC(=O)/C=C/c1ccc(N=Cc2ccc(OC)cc2)cc1 [(+)-2-Methylbutyl-4-methoxybenzyladine-4'-aminocyannate],62
2,CC(CN1CC(=O)NC(=O)C1)N1CC(=O)NC(=O)C1 (stereo not shown) [ICRF-159],33.9
3,CCOC(CN1CCN(CC(C)C(=O)c2ccccc2)CC1)c1ccccc1 (stereo not shown) [Eprazinone dihydrochloride],32.1
4,CC(C)(C)NCC(O)COc1ccc(NC(=O)NC2CCCCC2)cc1 (stereo not shown) [Talinolol],26.4
5,CCN(CC)CCNC(C(=O)OCCC(C)C)c1ccccc1 (stereo not shown) [Camylofin],> 50
6,Brc1cc(-c2ccc(Br)c(Br)c2Br)cc(Br)c1Br [Polybrominated biphenyls (PBB)],51.8
7,"COc1ccc(C(=O)c2ccccc2O)c(O)c1 [2,2'-Dihydroxy-4-methoxybenzophenone]",> 20
8,OCc1c[nH]c2ccccc12 [Indole-3-carbinol],58.4
9,O=S(=O)(NS(=O)(=O)C(F)(F)F)C(F)(F)F [1-Hexyl-3-methylimidazolium bis(trifluoromethylsulfonyl)imide],66.1
10,COC(C)(C)CCCC(C)C/C=C/C(C)=C/C(=O)OC(C)C (stereo not shown) [Methoprene],43.4
11,CCCCOc1ccc(OCCCN2CCOCC2)cc1 [Pramoxine hydrochloride],12.8
12,CC1(C)[C@H](C(=O)OCc2coc(Cc3ccccc3)c2)[C@@H]1/C=C1\CCSC1=O [Kadethrin],48.4
13,CC(C)(C)c1ccccc1O [2-tert-Butylphenol],84.6
14,CO[C@H]1O[C@@H]2O[C@@]3(C)CC[C@H]4[C@H](C)CC[C@@H]([C@H]1C)[C@@]24OO3 [Artemether],> 50
15,CCOC(=O)OC1=C(c2cc(C)ccc2C)C(=O)N[C@]12CC[C@@H](OC)CC2 [Spirotetramat],69.7
16,CC(C(=O)O)c1ccc2c(c1)CC(=O)c1ccccc1S2 (stereo not shown) [Zaltoprofen],29.1
17,CC(C)c1cccc(C(C)C)c1O [Propofol],> 50
18,CCC(=O)Oc1ccc(/C(CC)=C(\CC)c2ccc(OC(=O)CC)cc2)cc1 [Diethylstilbestrol dipropionate],56.1
19,COC(=O)Nc1ccc(Cl)c(Cl)c1 [Swep],> 90
20,CCN(CC)C(=O)C(C)Oc1cccc2ccccc12 (stereo not shown) [Napropamide],74.1
21,CCc1cccc(C)c1N(C(=O)CCl)C(C)COC (stereo not shown) [Metolachlor],77
22,CC(C)=CCC/C(C)=C/CC/C(C)=C/CC/C(C)=C/CC1=C(C)C(=O)c2ccccc2C1=O [Menatetrenone],24.9
23,Cn1cnc([N+](=O)[O-])c1Sc1ncnc2[nH]cnc12 [Azathioprine],> 50
24,C#C[C@]1(OC(C)=O)CC[C@H]2[C@@H]3CCC4=CC(=O)CC[C@@H]4[C@H]3CC[C@@]21C [Norethindrone acetate],10
25,COc1cccc(N)c1 [3-Methoxyaniline],80.8
